Abeta yeast res: A-beta toxicity reversal in yeast. yeast expressing A-beta42, growth rescue, OD600, 48 h; response scale: 0% DMSO, 100% iron-clioquinol control. Potency, µM (titrated, usually from 46.1 µM), actives largely listed as activators. AID 1347071. 0.063% of 410,000 active; also: nearly all actives have a fitted effect of over 55% in size
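Yeast A-beta toxicity model in growth medium with pinned compounds, 48 h at 30 C; growth read as absorbance at 600 nm. Normalized to FeCl3/clioquinol equimolar mix (positive) and DMSO (negative).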
TDP-43 yeast inh: inhibitors of TDP-43 toxicity in yeast; TDP-43 expressing yeast growth rescue, BacTiter-Glo, 24 h; AID 652104; Potency, µM (top dose mostly 46.1 µM), actives largely listed as activators; 1.8% of 410,000 active; also: nearly all actives have a fitted effect of over 50% in size
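Galactose-induced TDP-43 yeast, OD600=0.02, compound pinned; 24 hr, 30 deg C; BacTiter-Glo luminescence for growth. Inhibitors of TDP-43 toxicity read as activators.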
aSyn yeast inh: alpha-synuclein toxicity inhibition in yeast; Potency, µM (top dose mostly 46.1 µM), hits mostly activators; 0.14% of 370,000 active; Yeast expressing alpha-synuclein, growth rescue, BacTiter-Glo, 24 h; also: nearly all actives have a fitted effect of over 65% in size
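Galactose-induced alpha-syn yeast (OD600=0.02, raffinose-pregrown) + pinned cpd, 24 hr, 30 deg C; growth by BacTiter-Glo luminescence. Growth restoration scores as activation.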
FUS yeast rescue: FUS proteinopathy suppression in yeast; S. cerevisiae FUS-expressing, growth rescue, OD600, 24 h; Potency, µM (top dose mostly 76.6 µM), actives largely listed as activators; 0.24% of 390,000 active; AID 1347120; also: nearly all actives have a fitted effect of over 55% in size
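Compound concentration series was pinned onto galactose-induced FUS-expressing yeast seeded at OD 0.005. Plates sat 24hr at 30C; absorbance at 600 nm gave growth. DMSO served as background control.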
Mito fusion yeast: mitochondrial division inhibition or fusion activation; 0.23% of 320,000 active; Potency, µM (series often up to 46.1 µM), hits mostly activators; S. cerevisiae fusion-defective mutant growth rescue, CellTiterGlo 48 h; AID 485298; also: nearly all actives have a fitted effect of over 45% in size
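Yeast fusion mutant, YPEG (non-fermentable carbon), compound, 48 h at 37C non-permissive; CellTiterGlo added, 10 min RT, luminescence read. Rescued growth = division inhibition.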
Hits are given with their value; n = inactive; u = inconclusive; x = not tested or not shown; ! = a repeat was not active. An excerpt weighted towards active compounds, which were near 2.2% of everything screened. Calls follow the shape of the dose curve; as a rule, active = well fitted curve in the direction sought with a large enough effect; inconclusive = small, poorly fitted or top-dose-only effect, or another doubt; inactive = no such curve, though single readings can be large; an effect the other way counts as inactive or inconclusive.

SMILES | Abeta yeast res | TDP-43 yeast inh | aSyn yeast inh | FUS yeast rescue | Mito fusion yeast
CC(C)c1c(C(=O)N/N=C/c2ccc3c(c2)OCO3)nnn1-c1nonc1N | n | n | n | n | n
CCC(=O)N1CCc2cc(Br)cc(S(=O)(=O)CCC(=O)N(CC)Cc3ccccc3)c21 | n | n | x | n | x
CN(Cc1ccccc1)C(=S)NC(=O)c1cccs1 | 12.6µM | u | n | n | n
Cc1ccc(C)c(NC(=O)CSc2ncc3c(n2)-c2ccccc2N(Cc2ccccc2C)S3(=O)=O)c1 | n | n | x | n | x
O=S(=O)(c1ccc(Oc2ccc(Br)cc2)cc1)N1CCOCC1 | n | 25µM | n | n | n
CC(=O)c1ccc(N2CCN(C(=O)C3CCN(S(=O)(=O)c4cn(C)cn4)CC3)CC2)cc1 | n | n | x | n | x
COc1cccc2cc(C(=O)OCc3ccccc3)c(=O)oc12 | n | u | n | n | n
O=C(Nc1ccccc1C(F)(F)F)c1noc2c1CCCC2 | n | n | x | n | x
CCC(C)c1ccc(NC(=O)C2CCCN(c3ncccn3)C2)cc1 (stereo not drawn) | n | 12.6µM | x | n | n
Cc1noc(C)c1CSc1nc2ccccc2[nH]1 | n | n | n | n | n
Fc1ccc(NC(=S)Nc2nccs2)cc1 | u | 22.4µM | n | n | n
COc1ccc(/C=C/c2nccc3ccccc23)cc1OC | x | x | n | x | x
COc1ccc(N2CCN(c3nc(-c4cccs4)nc4ccccc34)CC2)cc1 | n | 13µM | n | u | n
COc1ccc(C2c3[nH]c4ccc(OC)cc4c3CCN2C(=O)Nc2ccccc2)cc1 (stereo not drawn) | n | 20µM | x | u | x
COc1c2ccoc2cc2oc(=O)ccc12 | n | n | n | n | x
Cc1c(C(=O)N(C)c2cccc(C(F)(F)F)c2)sc2nc3n(c(=O)c12)CCCCC3 | n | u | x | n | x
Cc1cccc(-c2nc(SCC(=O)Nc3ccc4c(c3)OCO4)c(-c3ccccc3)[nH]2)c1 | n | u | x | n | x
Cc1ccc(C)c(N2CCN(C(=O)Cn3ncc4ccsc4c3=O)CC2)c1 | n | n | 16µM | u | x
O=C(c1cnc(Cl)c(Cl)c1)N1CCC(Cc2ccccc2)CC1 | n | 13µM | n | n | n
CC(C)(C)C(=O)O/N=C(\N)c1c(Cl)cccc1Cl | n | 13µM | n | n | n
N=C(N)Sc1nc(N2CCCCC2)nc(N2CCCCC2)n1 | n | n | n | x | n
CCCCCCCNC(=O)C1(CC2CC(c3cccc(Br)c3)=NO2)CCN(C(=O)CCCCCBr)CC1 (stereo not drawn) | n | u | n | 28.2µM | n
Clc1ccc(CSc2nnc(-c3ccncc3)o2)c(Cl)c1 | n | 2.8µM | x | n | n
COc1ccc(-n2nc(C(=O)N3CCCCC3C)c3c4ccccc4n(C)c3c2=O)cc1Cl (stereo not drawn) | n | n | x | n | x
CC(=O)C1=C(c2ccc(Cl)cc2)N(C(C)=O)n2c(nnc2C2CCCCC2)S1 | n | n | x | n | x
SMILES | Abeta yeast res | TDP-43 yeast inh | aSyn yeast inh | FUS yeast rescue | Mito fusion yeast
CNc1cncc(-c2ccc(OC)c(OC)c2)n1 | n | n | 7.94µM | n | x
COc1cccc(N2CCN(c3cnc4ccccc4n3)CC2)c1 | n | 35µM | n | n | n
NC(=S)NN=C1CSSC1 | u | 20µM | 2.82µM | n | x
O=C1c2ccccc2S(=O)(=O)N1CC1CC(c2ccc(Cl)cc2)=NO1 (stereo not drawn) | n | n | n | n | 16µM
COc1ccccc1NCc1ccc([N+](=O)[O-])s1 | n | u | n | n | n
Cc1cccc(C2C=C(c3ccc(F)cc3)Nc3nc4ccccc4n32)c1 (stereo not drawn) | n | 32µM | x | n | x
Cc1ccc(NC(=O)C2(NC(=O)c3cccc(N4C(=O)CSC4c4ccccc4)c3)CCCCC2)cc1 (stereo not drawn) | n | n | n | 28.2µM | n
CC(=O)N1CCc2c(sc3c2c(=O)n(-c2ccccc2)c(=O)n3Cc2ccccc2Cl)C1 | n | n | n | x | n
Nc1ccccc1C(=O)Nc1cccc2ccccc12 | n | 14.1µM | n | n | n
Nc1ccc(NC(=O)c2cccc(C(=O)Nc3ccc(N)cc3Cl)c2)c(Cl)c1 | n | n | n | 11.2µM! | n
NC(=S)Cc1ccc(Cl)cc1Cl | n | 13µM | n | n | n
O=C(Nc1ccc(Cl)cc1)O[C@@H]1CC[C@@]23CCCN2C(=O)CCC[C@H]3C1 | x | x | x | n | x
COc1ccc(Cn2cnc3c([N+](=O)[O-])c(C)c(C)cc32)cc1 | n | u | n | n | n

Compound activity from PubChem.
